Our source for the inhibition values is PubChem BioAssay.

Several values for one entry are separate records, joined by “and”; a condition that tells them apart may be missing. Equal entries are not always repeated. A number with no mark means an inactive call. Activity calls are given as the source filed them. Unless noted, no stated cut-off is given here; in the data, active means inhibition above about 28%; inactive means the rest.

Assay [1] deals with Nuclear receptor coactivator 3 (Homo sapiens) (UniProt Q9Y6Q9). Description: NCOA3 GAL4-fusion reporter inhibition – cell-based, luminescence, quadruplicate, confirmation (AID 588792;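 active means mean inhibition over 43.08%, the solvent-only control mean plus 3 SD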;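 further: 0% = DMSO treated cells and 100% = gossypol at 36 µM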). The following applies: HEK293 GAL4-SRC3 luciferase reporter, at 3.6 µM, stronger effect = higher value. On the technique in general: Reporter assays use an easily measured gene product as a stand-in for the process of interest.

In assay [2] the test system is transactivating tegument protein VP16 (Human herpesvirus 1), Gal4-VP16 luciferase reporter. Put plainly: repression of VP16-driven luciferase reporter – cell-based, luminescence, high throughput, counter-screen for SRC3 inhibitor project (AID 588794; in the data active means inhibition above about 30%). The settings on record: mammalian cells, at 3.6 µM, stronger effect = higher value.
Assay [3] is described as follows: StAR promoter reporter inhibitors, counter-screen for LRH-1 inverse agonist project, cell-based, luminescence, high throughput (AID 651611). The following applies: StAR promoter luciferase reporter counterscreen, at 3.6 µM, stronger effect = higher value. Background: Counterscreens check selectivity or assay interference.
Assay [4] deals with Nuclear receptor subfamily 5 group A member 2 (Homo sapiens) (UniProt O00482). Put plainly: NR5A2 activity suppression in reporter cells – cell-based, luminescence, confirmation (AID 651613; in the data active means inhibition above about 42%;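 further: HEK293T cells co-transfected with LRH-1 and StAR promoter luciferase reporter; 0% = vehicle wells and 100% = parental cells lacking receptor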). The following applies: cell-based LRH-1 luciferase reporter, inverse agonism; at 3.6 µM; stronger effect = higher value.
In assay [5] the target is Steroidogenic factor 1 (Homo sapiens) (UniProt Q13285). Description: inverse agonism at SF1 nuclear receptor – cell-based, luminescence, high throughput, counter-screen for LRH-1 inverse agonist project (AID 651614; in the data active means inhibition above about 44%;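 further: cells cotransfected with StAR promoter reporter and SF1 expression vector; 0% = vehicle on cells with receptor and 100% = vehicle on cells lacking receptor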). The following applies: cell-based SF1 luciferase reporter, at 3.6 µM, stronger effect = higher value.
A short description of assay [6]: compounds suppressing VP16-driven luciferase signal – cell-based, luminescence, high throughput, counter-screen for LRH-1 inverse agonist project (AID 651615; in the data active means inhibition above about 33%). The settings on record: Gal4-VP16 luciferase reporter cells, at 3.6 µM, stronger effect = higher value.
Assay [7] concerns transactivating tegument protein VP16 (Human herpesvirus 1). Description: compounds suppressing VP16-driven luciferase signal – cell-based, luminescence, single concentration, counter-screen for SRC2 inhibitor project (AID 652007; in the data active means inhibition above about 36%). The settings on record: cell-based VP16 transactivation luciferase reporter, at 8.9 µM, stronger effect = higher value.
Assay [8] deals with Nuclear receptor coactivator 2 (Homo sapiens) (UniProt Q15596). Put plainly: inhibition of GAL4-SRC2 driven luciferase expression – cell-based, luminescence, HEK293, triplicate, confirmation (AID 652008;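 active means mean inhibition above 46.5%, the solvent-only control mean plus 3 SD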;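 further: 0% = DMSO-treated cells and 100% = Gossypol at 36 µM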). The settings on record: HEK293 GAL4-SRC2 luciferase reporter, at 8.9 µM, stronger effect = higher value.
Sequence of Nuclear receptor coactivator 2 (Homo sapiens) (Q15596 whole entry, looked up, the tested form may be a part): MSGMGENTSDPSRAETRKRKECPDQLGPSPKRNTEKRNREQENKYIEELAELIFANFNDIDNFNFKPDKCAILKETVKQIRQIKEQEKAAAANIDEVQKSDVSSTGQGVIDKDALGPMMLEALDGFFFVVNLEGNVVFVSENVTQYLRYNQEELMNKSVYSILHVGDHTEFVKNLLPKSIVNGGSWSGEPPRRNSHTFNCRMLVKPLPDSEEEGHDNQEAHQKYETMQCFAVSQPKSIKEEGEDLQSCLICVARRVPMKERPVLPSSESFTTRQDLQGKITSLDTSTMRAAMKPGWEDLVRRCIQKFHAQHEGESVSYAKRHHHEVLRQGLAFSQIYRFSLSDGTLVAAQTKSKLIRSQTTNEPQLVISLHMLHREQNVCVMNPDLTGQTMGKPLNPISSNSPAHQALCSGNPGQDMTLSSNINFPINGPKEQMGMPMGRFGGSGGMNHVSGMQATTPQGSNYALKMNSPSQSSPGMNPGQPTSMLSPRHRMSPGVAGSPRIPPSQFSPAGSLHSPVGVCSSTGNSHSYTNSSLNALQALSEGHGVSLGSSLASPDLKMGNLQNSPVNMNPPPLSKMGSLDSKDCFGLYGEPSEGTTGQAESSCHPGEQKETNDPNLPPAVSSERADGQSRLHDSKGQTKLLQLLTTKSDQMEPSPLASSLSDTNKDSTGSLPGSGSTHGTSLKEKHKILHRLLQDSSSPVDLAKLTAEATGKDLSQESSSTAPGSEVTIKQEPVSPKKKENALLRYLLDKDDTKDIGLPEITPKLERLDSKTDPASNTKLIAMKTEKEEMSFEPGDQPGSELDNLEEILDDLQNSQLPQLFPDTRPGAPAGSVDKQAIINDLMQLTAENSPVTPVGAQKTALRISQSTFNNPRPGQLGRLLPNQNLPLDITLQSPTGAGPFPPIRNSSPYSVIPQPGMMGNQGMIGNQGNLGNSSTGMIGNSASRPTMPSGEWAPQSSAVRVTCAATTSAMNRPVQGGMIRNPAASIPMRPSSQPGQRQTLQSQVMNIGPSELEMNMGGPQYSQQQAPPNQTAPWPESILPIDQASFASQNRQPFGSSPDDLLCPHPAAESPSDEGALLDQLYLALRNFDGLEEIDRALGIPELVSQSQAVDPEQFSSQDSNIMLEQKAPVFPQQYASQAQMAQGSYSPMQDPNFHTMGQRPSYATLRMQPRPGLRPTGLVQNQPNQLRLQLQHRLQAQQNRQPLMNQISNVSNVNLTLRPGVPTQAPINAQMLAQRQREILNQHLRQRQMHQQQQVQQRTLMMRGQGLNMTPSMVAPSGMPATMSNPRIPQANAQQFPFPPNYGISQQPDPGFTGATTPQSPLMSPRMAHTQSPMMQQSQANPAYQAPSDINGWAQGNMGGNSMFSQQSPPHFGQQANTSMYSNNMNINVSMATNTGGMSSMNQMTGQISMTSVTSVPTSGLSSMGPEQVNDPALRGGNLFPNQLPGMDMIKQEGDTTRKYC

Sequence of Steroidogenic factor 1 (Homo sapiens) (Q13285 whole entry, looked up, the tested form may be a part): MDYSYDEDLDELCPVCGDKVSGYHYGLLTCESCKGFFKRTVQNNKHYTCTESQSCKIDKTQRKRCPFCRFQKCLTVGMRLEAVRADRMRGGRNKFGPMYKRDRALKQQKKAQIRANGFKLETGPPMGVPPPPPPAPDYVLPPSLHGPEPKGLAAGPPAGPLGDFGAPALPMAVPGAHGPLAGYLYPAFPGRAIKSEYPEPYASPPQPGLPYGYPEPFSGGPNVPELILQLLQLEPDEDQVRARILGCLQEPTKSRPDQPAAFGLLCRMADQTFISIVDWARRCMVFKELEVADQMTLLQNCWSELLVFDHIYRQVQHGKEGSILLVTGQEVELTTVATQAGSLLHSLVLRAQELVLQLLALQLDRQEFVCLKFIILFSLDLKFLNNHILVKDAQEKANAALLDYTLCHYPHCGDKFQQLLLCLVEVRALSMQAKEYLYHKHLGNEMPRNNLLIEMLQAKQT
Sequence of Nuclear receptor subfamily 5 group A member 2 (Homo sapiens) (O00482 whole entry, looked up): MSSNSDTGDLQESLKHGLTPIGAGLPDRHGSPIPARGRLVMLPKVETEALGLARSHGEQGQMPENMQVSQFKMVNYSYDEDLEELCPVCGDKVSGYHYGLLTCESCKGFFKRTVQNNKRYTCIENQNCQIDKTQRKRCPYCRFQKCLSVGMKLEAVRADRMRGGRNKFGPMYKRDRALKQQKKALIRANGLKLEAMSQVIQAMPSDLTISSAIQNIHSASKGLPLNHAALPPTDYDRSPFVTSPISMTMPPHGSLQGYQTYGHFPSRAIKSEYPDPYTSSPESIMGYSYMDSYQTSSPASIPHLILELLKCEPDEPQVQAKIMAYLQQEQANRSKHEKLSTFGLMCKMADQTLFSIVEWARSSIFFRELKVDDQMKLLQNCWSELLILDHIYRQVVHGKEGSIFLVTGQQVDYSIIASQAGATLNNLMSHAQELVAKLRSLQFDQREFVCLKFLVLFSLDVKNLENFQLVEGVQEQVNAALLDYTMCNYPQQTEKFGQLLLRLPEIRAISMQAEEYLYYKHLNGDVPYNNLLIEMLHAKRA
Sequence of Nuclear receptor coactivator 3 (Homo sapiens) (Q9Y6Q9 whole entry, looked up, the tested form may be a part): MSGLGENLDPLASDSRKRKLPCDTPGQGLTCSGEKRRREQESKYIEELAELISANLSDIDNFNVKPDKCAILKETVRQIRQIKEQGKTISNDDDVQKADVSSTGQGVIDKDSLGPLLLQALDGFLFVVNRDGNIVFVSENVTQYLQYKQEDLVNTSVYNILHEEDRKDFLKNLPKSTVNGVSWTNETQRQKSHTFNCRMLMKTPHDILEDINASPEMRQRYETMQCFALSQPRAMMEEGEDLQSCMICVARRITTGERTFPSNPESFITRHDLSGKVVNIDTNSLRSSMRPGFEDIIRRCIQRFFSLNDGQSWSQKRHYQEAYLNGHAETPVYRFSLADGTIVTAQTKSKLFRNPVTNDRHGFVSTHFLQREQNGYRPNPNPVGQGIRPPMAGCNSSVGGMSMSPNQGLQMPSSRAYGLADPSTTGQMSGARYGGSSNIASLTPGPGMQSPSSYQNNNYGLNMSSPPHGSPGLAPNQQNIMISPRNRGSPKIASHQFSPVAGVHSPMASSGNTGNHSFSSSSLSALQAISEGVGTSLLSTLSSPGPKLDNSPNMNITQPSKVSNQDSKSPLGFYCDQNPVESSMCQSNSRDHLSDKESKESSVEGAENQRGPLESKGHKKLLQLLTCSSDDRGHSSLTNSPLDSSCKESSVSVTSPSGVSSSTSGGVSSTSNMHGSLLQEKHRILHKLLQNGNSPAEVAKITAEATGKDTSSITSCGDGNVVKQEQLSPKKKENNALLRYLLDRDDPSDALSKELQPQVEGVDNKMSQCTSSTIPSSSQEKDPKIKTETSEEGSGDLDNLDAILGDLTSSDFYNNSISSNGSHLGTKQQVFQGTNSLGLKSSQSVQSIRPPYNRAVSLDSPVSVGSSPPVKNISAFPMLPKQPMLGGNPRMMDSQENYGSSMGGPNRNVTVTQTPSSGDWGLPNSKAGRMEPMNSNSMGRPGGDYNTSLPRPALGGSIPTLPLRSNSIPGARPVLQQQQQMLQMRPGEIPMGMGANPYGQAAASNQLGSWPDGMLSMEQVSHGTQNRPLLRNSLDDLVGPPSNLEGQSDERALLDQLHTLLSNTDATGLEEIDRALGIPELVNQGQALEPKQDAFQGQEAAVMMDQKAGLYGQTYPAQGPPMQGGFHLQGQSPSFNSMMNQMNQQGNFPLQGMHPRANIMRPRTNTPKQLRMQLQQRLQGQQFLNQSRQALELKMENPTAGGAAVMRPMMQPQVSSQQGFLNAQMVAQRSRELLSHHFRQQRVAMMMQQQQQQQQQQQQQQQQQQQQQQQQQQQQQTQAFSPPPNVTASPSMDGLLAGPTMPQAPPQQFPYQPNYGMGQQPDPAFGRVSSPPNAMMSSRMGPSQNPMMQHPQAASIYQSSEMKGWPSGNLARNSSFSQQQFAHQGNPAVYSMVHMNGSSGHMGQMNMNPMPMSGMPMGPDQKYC

Turning to `COc1cc(C)c(Br)cc1S(=O)(=O)NCc1ccncc1`, the inhibition in assay [1] was 9.21%; in assay [2], 30.9% (active); in assay [3], 14.3%; in assay [4] it was 49% (active); in assay [5], 38.5%; in assay [6], 38% (active).
On to `CCN1/C(=C/c2ccc3cc(C)ccc3[n+]2CC)Sc2cc(C)ccc21`, for which the inhibition is 26.1% in assay [1]; 64% (active) in assay [2]; 39.8% (active) in assay [3]; 108% (active) in assay [4]; 75.6% (active) in assay [5]; 83.3% (active) in assay [6].
In the case of `CCN(CC)c1ccc(/C=N/NC(=O)c2c(Cl)cnn2C)c(O)c1`, the inhibition in assay [1] was 64.2% (active); in assay [2], 72.8% (active); in assay [3], 83% (active); in assay [4], 96.4% (active); in assay [5], 79.9% (active); in assay [6] it was 60.9% (active).
Regarding `COc1ccc(-n2c(-c3ccc(Br)cc3)c[n+]3c2CCc2ccccc2-3)cc1`, the inhibition in assay [1] is 32.4%; in assay [2], 36.3% (active); in assay [3] it was 22.1%; in assay [4], 96.4% (active); in assay [5], 65% (active); in assay [6] it was 73% (active).
On to `c1cnc2c(c1)ccc1cccnc12`, for which the inhibition was 42.2% in assay [1]; 31.6% (active) in assay [2]; 70.5% (active) and 77.1% (active) in assay [3]; 104% (active) in assay [4]; 59.1% (active) and 70.5% (active) in assay [5]; 50.6% (active) and 74.9% (active) in assay [6].
Turning to `Cc1cc(C(=O)NC2CCCc3c2cnn3-c2ccc(C)c(C)c2)n(C)n1` (stereo not drawn), the inhibition was 21.1% in assay [1]; 52.5% (active) in assay [2]; 33.4% (active) in assay [3]; 62% (active) in assay [4]; 57.4% (active) in assay [5]; 67.1% (active) in assay [6].
In the case of `Cc1ccc(OCCN2CCN(c3ncnc4sc(C)c(C)c34)CC2)cc1`, the inhibition is 4.63% in assay [1]; 39.1% (active) in assay [2]; 34.8% (active) in assay [3]; 56.1% (active) in assay [4]; 61.3% (active) in assay [5]; 53.9% (active) in assay [6].
As to `Cc1nnsc1S(=O)c1ccc(Cl)c(Cl)c1` (stereo not drawn), the inhibition is 34.3% in assay [1]; 9.36% in assay [2]; 25.5% in assay [3]; 64.4% (active) in assay [4]; 66.4% (active) in assay [5]; 20.8% in assay [6].
With `O=C(Nc1ccccc1)Nc1cc(OCC(F)(F)F)cc(OCC(F)(F)F)c1`, the inhibition was 21.7% in assay [1]; 20.5% in assay [2]; 22.9% in assay [3]; 71.3% (active) in assay [4]; 54.7% (active) in assay [5]; 54.3% (active) in assay [6].
Regarding `CC(=O)c1cn(CC(=O)Nc2ccc(C)cc2C)c2ccccc12`, the inhibition is 11.1% in assay [1]; 28.2% in assay [2]; 11.3% in assay [3]; 71.5% (active) in assay [4]; 64.5% (active) in assay [5]; 47.4% (active) in assay [6].
Turning to `COc1cc2c(c(OC)c1OC)-c1ccc(SC)c(=O)cc1C(NC=O)CC2` (stereo not drawn), the inhibition in assay [1] is 44.5% (active); in assay [2], 15.7%; in assay [3] it was 67% (active); in assay [4], 65.8% (active); in assay [5] it was 69.7% (active); in assay [6] it was 54.5% (active).
Take `c1ccc(CNc2nc(-c3ccccn3)nc3ccccc23)cc1`: the inhibition in assay [1] was 21.8%; in assay [2], 29.9% (active); in assay [3], 68.7% (active); in assay [4], 76.8% (active); in assay [5], 84.3% (active); in assay [6] it was 66.5% (active).
`COc1cc(/C=C/C(=O)c2ccc(C)cc2)ccc1OCC#N`: the inhibition in assay [1] is 31.2%; in assay [2], 41.2% (active); in assay [3], 23.6%; in assay [4] it was 29.3%; in assay [5], 36.5%; in assay [6], 44.4% (active). The results for the inhibition in assay [7] and in assay [8] were 28% and 29.4%, respectively.
As to `O=C(NC1CCCCCCC1)c1cc(COc2ccc3ncccc3c2)on1`, the inhibition in assay [1] is 17.3%; in assay [2] it was 40.2% (active); in assay [3], 25.3%; in assay [4], 55% (active); in assay [5], 54.8% (active); in assay [6] it was 51.6% (active).
Take `C=C1C(=O)[C@]23C[C@H]1CCC2[C@@]1(C)C(C[C@@H]3O)[C@](C)(C(=O)OC)CC[C@@H]1OC(C)=O` (stereo partly drawn): the inhibition in assay [1] is 62.7% (active); in assay [2], 44.9% (active); in assay [3], 61.7% (active); in assay [4], 70.7% (active); in assay [5] it was 80.6% (active); in assay [6], 76.2% (active). Moreover, the inhibition in assay [7] was 83.2% (active); in assay [8], 99% (active).
For `CC(C)CCOc1cccc(OCC(=O)Nc2ccncc2)c1`, the inhibition in assay [1] was -1.73%; in assay [2] it was 35.9% (active); in assay [3] it was 21.4%; in assay [4] it was 61% (active); in assay [5], 60.3% (active); in assay [6] it was 58.9% (active). For the same molecule, the inhibition in assay [7] was 27.6%; in assay [8], 38%.
Turning to `CCOc1ccc(-n2c(-c3ccccc3)c[n+]3c2CCCCC3)cc1`, the inhibition in assay [1] was 28.7%; in assay [2], 52.4% (active); in assay [3] it was 29.9% (active); in assay [4] it was 90.5% (active); in assay [5], 72.3% (active); in assay [6], 66.2% (active).
In the case of `Cc1ccc(C(=O)Nc2sc3c(c2C(=O)O)CCC(C)C3)o1` (stereo not drawn), the inhibition in assay [1] was 28%; in assay [2], 68.3% (active); in assay [3], 53.4% (active); in assay [4] it was 89.5% (active); in assay [5] it was 85.8% (active); in assay [6], 77% (active).
In the case of `O=C(CCl)N(c1ccccc1)C1CCCCC1`, the inhibition is 30.5% in assay [1]; -7.5% in assay [2]; 43.5% (active) in assay [3]; 70.4% (active) in assay [4]; 66.2% (active) in assay [5]; 16.5% in assay [6]. In addition, the results for the inhibition in assay [7] and in assay [8] were 55.6% (active) and 57.8% (active), respectively.
In the case of `COc1cc(N(C)C)ccc1C=c1c2ccccc2n2c1cc(-c1ccccc1)[n+]2C`, the inhibition in assay [1] was 57.7% (active); in assay [2], 67.2% (active); in assay [3] it was 56.9% (active); in assay [4], 109% (active); in assay [5] it was 87.4% (active); in assay [6], 92.5% (active).

The term inhibition denotes the change of the read-out against control, counted positive when it falls.
